Bioassay records deposited in PubChem BioAssay by National Center for Advancing Translational Sciences (NCATS).
S2 tox = Viability Counterscreen for Primary qHTS for Inhibitors of ATXN expression; S2 cells (HEK-293 line with an ATXN2-luciferase reporter) viability, CellTiter-Fluor protease fluorescence, 24 h; Potency, µM (titrated, usually from 56.7 µM), most hits filed as cytotoxic; 0.49% of 400,000 active; AID 651635, 2014; note: nearly all actives have a fitted effect of over 40% in size
TGFb SMAD3 inh = qHTS for Inhibitors of TGF-b. HepG2 CAGA-GFP TGF-b/SMAD3 reporter, GFP fluorescence, 18 h; TGF-beta stimulated, 500 pg/mL final. Potency, µM (top dose mostly 46.1 µM), for inactives: at the highest dose activity, negative = inhibition, usual class: inhibitors. 1.2% of 410,000 active. AID 588855, 2011; note: % is set by controls: 0 for no effect and ±100 for the full control effect; nearly all actives have a fitted effect of over 65% in size
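TGF-beta reporter screen: HEPG2 CAGA-GFP, 1% FBS, 500 pg/mL TGF-beta final, 18 h; per-cell GFP summed per well; curves fitted and categorized by class.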
ATXN2 expr inh = Primary qHTS for Inhibitors of ATXN expression; HEK-293 ATXN2-luciferase reporter, luminescence, 24 h; AID 1745845, 2022; 0.72% of 360,000 active; Potency, µM (top dose mostly 57 µM), for inactives: at the top dose activity change, negative = inhibition, most hits filed as inhibitors; note: % is set by controls: 0 for no effect and ±100 for the full control effect; nearly all actives have a fitted effect of over 55% in size
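qHTS (up to 57 uM final) was run with 24 h compound exposure of reporter cells at 37 °C. Each well was multiplexed: SteadyGlo luminescence measured ATXN2-luciferase expression after a fluorogenic Gly-Phe-AFC viability readout (25 uM final).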
TDP1 cell CPT = qHTS for Inhibitors of human tyrosyl-DNA phosphodiesterase 1 (TDP1): qHTS in cells in presence of CPT. chicken DT40 Tdp1-/-;hTDP1 cells + 20 nM CPT, ATP luminescence, 48 h. Potency, µM (highest dose often 46.2 µM), without a hit: top-dose activity change, negative = growth inhibition, hits mostly inhibitors. 12% of 420,000 active. AID 686979, 2013; note: % is set by controls: 0 for no effect and ±100 for the full control effect; nearly all actives have a fitted effect of over 55% in size
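Cell growth measured by CellTiter-Glo luminescence after a minimum 48 h, 37 C compound exposure with 20 nM CPT in Tdp1-knockout DT40 cells stably expressing hTDP1, seeded 400/well; qHTS titration format.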
DT40 TDP1 no CPT = qHTS for Inhibitors of human tyrosyl-DNA phosphodiesterase 1 (TDP1): qHTS in cells in absence of CPT | DT40 Tdp1-/- hTDP1 cells, no CPT, ATP luminescence, 48 h | Potency, µM (highest dose often 46.2 µM), without a hit: at the highest dose activity change, negative = growth inhibition, most hits filed as inhibitors | 15% of 420,000 active; note: % is set by controls: 0 for no effect and ±100 for the full control effect; nearly all actives have a fitted effect of over 55% in size
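Chicken DT40 Tdp1-/- cells stably complemented with human TDP1 were seeded at 400 cells/well with DMSO in place of 20 nM camptothecin. After compound pinning, cells grew at least 48 hr at 37 °C; viability read by CellTiter-Glo luminescence.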
HepG2 tox = qHTS for Inhibitors of TGF-b: Cytotox Counterscreen; HepG2 CAGA-GFP viability, ATP luminescence, 18 h; Potency, µM (highest dose often 46.1 µM), inactives show at the top dose activity change, negative = cytotoxicity, actives largely listed as cytotoxic; 0.76% of 410,000 active; AID 588856, 2011
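HepG2 CAGA-GFP cells (1000/well, DMEM with 1% FBS) received compound, then TGF-beta at 500 pg/mL final, and were incubated 18 hours at 37 degrees C. Viability was read by CellTiter-Glo luminescence. Media-only wells were set as complete cell-killing and DMSO as no toxicity.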
Starred values were filed as active, the others as inactive; i = inactive; ? = inconclusive; · = no result shown; [ ] = dose if it differs, or a comment. Hits are enriched below; roughly 17% of the tested compounds scored in any of these assays. Calls come from the whole dose curve; as a rule, active = well fitted curve in the direction sought with a large enough effect; inconclusive = small, poorly fitted or top-dose-only effect, or another doubt; inactive = no such curve, though single readings can be large; an effect the other way counts as inactive or inconclusive. Potency is the fitted concentration of half-maximal effect.

SMILES	S2 tox	TGFb SMAD3 inh	ATXN2 expr inh	TDP1 cell CPT	DT40 TDP1 no CPT	HepG2 tox
COc1ccc(CCNc2ccc(C(CC(N)=O)NC(=O)c3ccc(Br)cc3)cc2[N+](=O)[O-])cc1 (stereo not given)	·	?	?	23µM*	16µM*	-81%
COc1ccc(OC)c(NC(=O)c2cccc(S(=O)(=O)N(Cc3ccccc3)c3ccccc3OC)c2)c1	i	3%	1%	6.5µM*	?	4%
CCOC(=O)[C@]12CCCC=C1N(CCC1=CCCCC1)C(=O)[C@H](CC(=O)N1CCC(c3ccccc3)CC1)C2	·	·	·	?	15µM*	·
O=C(NCc1nc2ccccc2[nH]1)C1=C[C@@H](c2ccccc2)C[C@@H](OCc2ccc(CO)cc2)O1	i	-46%	-6%	?	?	-50%
C=CCn1c(SCc2nc3ccccc3c(=O)[nH]2)nc2ccccc2c1=O	i	0%	-2%	?	?	-46%
Cc1csc(=O)n1CCC(=O)N(C)Cc1c(F)cccc1Cl	i	34%	5%	?	16µM*	8%
O=C(OCC(=O)N1CCCC1=O)c1nc(Cl)c(Cl)c(Cl)c1Cl	32µM*	-2%	?	-6%	3%	-15%
COCC1CCCCN1C(=O)c1ccc2oc(CCCc3ccccc3)nc2c1 (stereo not given)	i	?	5%	18µM*	23µM*	-2%
Cc1nnc(NC(=O)c2ccc(S(=O)(=O)N3CC(C)CC(C)C3)cc2)o1 (stereo not given)	i	-10%	-38%	?	16µM*	-38%
COc1ccc(C(CNC(=O)c2oc3ccc(F)cc3c2C)N2CCCCC2)cc1 (stereo not given)	i	?	-25%	?	?	-58%
COc1ccc(NS(=O)(=O)c2ccc(N3CCCCS3(=O)=O)cc2)cc1Cl	i	-42%	-14%	8.2µM*	4.6µM*	0%
CC(C)c1ccc(-c2noc(SCC(=O)N(C)c3ccc(F)cc3)n2)cc1	i	?	-24%	26µM*	23µM*	-45%
CN(CC(=O)NCc1ccccc1)S(=O)(=O)c1ccc2[nH]c3c(c2c1)CCCC3	?	?	?	?	?	-22%
COc1ccc(/C([O-])=C(/C(=S)Nc2ccc(C)c(C)c2)n2c[n+](C)c3ccccc32)cc1OC	i	5%	-21%	29µM*	?	-16%
CC(=O)N(CCc1cccc(C)c1)Cc1cc2ccc(C)cc2[nH]c1=O	i	-3%	-31%	-5%	-11%	-38%
Cc1cc(NC(=O)COc2coc(CN3CCN(c4ccccc4F)CC3)cc2=O)no1	i	0%	6%	-3%	-13%	2%
CCc1ccccc1NC(=O)CSc1nc2c(oc3ccccc32)c(=O)n1-c1ccccc1	i	-12%	0%	23µM*	18µM*	3%
COc1ccc(C(=O)NC(=S)NNC(=O)COc2ccccc2)cc1	i	-7%	?	15µM*	?	-19%
CCOC(=O)[C@]12CCCC=C1N(CCC1=CCCCC1)C(=O)[C@H](CC(=O)NCc1ccc(C)o1)C2	·	·	·	?	13µM*	·
COc1cccc(C(=O)NCC(=O)N2CCN(c3ccc(C(F)(F)F)cn3)CC2)c1	i	-8%	?	7.3µM*	4.1µM*	-9%
COc1ccccc1-c1ccnc(-n2ncc(C(=O)N(C)CCc3ccccn3)c2C)n1	i	·	·	8%[9.04 µM]	8%	·
CCOC(=O)C1=C(C)Nc2ccc(C)cc2S1	i	1%	5%	?	?	-14%
O=C(c1cc([N+](=O)[O-])cc([N+](=O)[O-])c1)N(Cc1nnc(-c2ccccc2Cl)o1)C1CC1	i	?	-28%	?	18µM*	1%
